High-throughput results as filed in PubChem.
CBX7 inh: blocks human CBX7 binding to H3K27me3 peptide; AlphaScreen His6-CBX7 / biotin-H3K27me3 peptide binding; stronger effect = lower value; normalised signal (fraction of DMSO) (concentration not given with the values); hit rate 1.1% among 66,000; in the data active = normalised signal below about 0.5
Target sequence (O95931 whole entry, looked up): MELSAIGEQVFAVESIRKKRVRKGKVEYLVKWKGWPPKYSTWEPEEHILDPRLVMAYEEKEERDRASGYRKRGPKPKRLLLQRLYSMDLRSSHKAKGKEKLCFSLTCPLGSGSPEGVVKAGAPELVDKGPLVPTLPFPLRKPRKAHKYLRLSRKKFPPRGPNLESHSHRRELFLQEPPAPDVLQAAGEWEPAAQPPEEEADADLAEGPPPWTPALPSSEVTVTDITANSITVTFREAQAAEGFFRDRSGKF
Active calls of the source: *. The sample as a whole holds a higher share of hits than the screen did.

SMILES	CBX7 inh
Cc1ccc(CN2CCN(CC(=O)NC3CCCC3)C2=O)cc1	1.08
CC(=O)N1CCc2cc(S(=O)(=O)NC(CC(C)C)C(=O)Nc3cc(C)ccc3C)ccc21 (stereo not drawn)	0.908
CCc1ccc(C(=O)CC2(O)C(=O)N(Cc3ccc(Cl)cc3)c3ccccc32)cc1 (stereo not drawn)	0.423*
CN1CCc2c(n(CC(O)CN3CCCCC3)c3ccccc23)C1=O (stereo not drawn)	1.12
CCOC(=O)c1cnc2ccc(OCC)cc2c1N1CCN(C)CC1	1.17
CC(Oc1ccccc1)C(=O)N1CC(=O)Nc2ccc(F)cc2C1c1ccccc1 (stereo not drawn)	0.926
CCn1cnc2cc(NCc3ccc(Cl)cc3)ccc21	0.888
O=[N+]([O-])c1ccc(-c2cn(-c3ccccc3NCc3ccccc3)cn2)o1	0.483*
CCOc1ccc(Nc2cc(C(=O)NCCC3=CCCCC3)c3ccccc3n2)cc1	1.1
Brc1ccc(Nc2nc3nonc3nc2N2CCN(Cc3ccccc3)CC2)cc1	0.683
Brc1ccc2nc(-c3ccccn3)c(Nc3ccc4c(c3)OCO4)n2c1	0.659
COCCN(CCOC)S(=O)(=O)c1ccc(C(=O)Nc2nnc(-c3ccc(F)cc3)o2)cc1	0.0251*
Cc1ccc(-c2cc3c(n2-c2ccccc2)CC(C)(C)CC3=O)cc1	0.946
COc1cc(OC)cc(-c2nnc(NC(=O)c3ccc(S(=O)(=O)N4CCCCCC4)cc3)o2)c1	0.798
CCc1nnc(NC(=O)c2ccc(S(=O)(=O)N3CCCCC3)cc2)o1	0.1*
COc1cc(NC(=O)Cc2ccc(OC)c(OC)c2)c2ncccc2c1	1.04
COc1ccc(C(NC(=O)CCc2ccccc2)c2ccc3cccnc3c2O)cc1 (stereo not drawn)	0.082*
Cc1nn(Cc2c(Cl)cccc2Cl)c(C)c1NC(=O)c1cc(-c2cccs2)on1	0.793
COc1cccc(-n2c(-c3ccc(C)cc3)cc3c2CC(C)(C)CC3=O)c1	0.345*
COc1ccc(Cl)cc1Nc1nc(-c2c(C)nc3sccn23)cs1	0.968
COc1ccccc1NCC(O)Cn1c2ccc(Br)cc2c2cc(Br)ccc21 (stereo not drawn)	0.535
CCN1CCN(c2ncc(C(=O)NCCC3=CCCCC3)c3ccccc23)CC1	1.5
COc1ccccc1CNC(=O)c1oc2ccc(S(=O)(=O)N3CC(C)CC(C)C3)cc2c1C (stereo not drawn)	0.788
COc1ccccc1-c1cc(=O)n(CC(=O)NCc2ccccc2Cl)c2c1CCCC2	1.01
CCOc1ccc(CNc2ccc3c(c2)ncn3CC)cc1	0.862
SMILES	CBX7 inh
CN(C)S(=O)(=O)c1ccc(C(=O)Nc2nnc(-c3ccc(F)cc3)o2)cc1	0.044*
CC1CCC(NC(=O)CN2C(=O)CCSc3ccccc32)CC1 (stereo not drawn)	1.04
CN(Cc1ccccc1)S(=O)(=O)c1ccc(C(=O)Nc2ccccc2-c2nc3ccccc3o2)cc1	1
CCOCCCNC(=O)CCN1C(=O)COc2ccccc21	1.12
Cc1cccc(NCC(O)Cn2c(C)c(C)c3ccccc32)c1 (stereo not drawn)	0.474*
O=C(NCC1CC2CCC1C2)C(=O)c1c(-c2ccccc2)[nH]c2ccccc12 (stereo not drawn)	0.817
Cc1ccc(-c2nn(CCC(=O)Nc3cccc(C)c3)c(=O)c3ccccc23)cc1	0.996
N#Cc1nc(COc2ccccc2)oc1NCc1ccc(F)cc1	0.877
Cc1[nH]c2ccccc2c(=O)c1CN1CCC(C)CC1	1.06
Cc1cccc(-c2noc(COc3ccc(Br)c(C)c3)n2)c1	1.06
COc1ccc(Nc2nc(-c3cccs3)cs2)cc1	0.746
O=C(c1ccccc1)c1cn(Cc2ccc(F)cc2)c2c(F)cc(F)cc2c1=O	0.813
COc1ccc(OC)c(-c2nc(-c3ccccc3)c(-c3ccccc3)[nH]2)c1	0.411*
CCC(=O)N1c2ccc(S(=O)(=O)NCCCN3CC(C)CC(C)C3)cc2CC1C (stereo not drawn)	1.11
Cc1ccc(Nc2nc(-c3c(C)nc4sccn34)cs2)cc1	0.682
O=C1CSc2ccc(C(=O)N3CCc4ccccc43)cc2N1	0.9
COc1ccc(-c2csc(NC(=O)c3ccc(Oc4ccccc4)cc3)n2)c(OC)c1	0.832
COCc1nnc(NC(=O)c2ccc(S(=O)(=O)N(C)c3ccccc3)cc2)o1	0.705
COc1ccc(CCNC(=O)c2ccc3c(c2)NC(=O)c2ccccc2S3)c(OC)c1	0.873
COc1ccccc1CNC(=O)c1cc(Nc2ccc(C(C)C)cc2)nc2ccccc12	1.3
CC(=O)Nc1ccc(Nc2nc(-c3c(C)nc4ncccn34)cs2)cc1	1.02
N#Cc1nc(COc2ccc(Cl)cc2)oc1NCc1cccnc1	0.969
COc1ccc(-c2csc(NC(=O)c3ccccc3)n2)cc1	1.03
Cc1ccc(S(=O)(=O)c2nc(-c3ccccc3)n3c2SCC3)cc1	0.834
COc1cccc(Nc2nc(-c3ccc(F)cc3)cs2)c1	0.465*
SMILES	CBX7 inh
Cc1cc(N2CCCCC2)nc2ccc(NC(=O)CCC(=O)NCCc3ccc(Cl)cc3)cc12	0.964
COc1ccc(-c2nnc(NC(=O)c3ccc(S(=O)(=O)N4CC(C)CC(C)C4)cc3)o2)c(OC)c1 (stereo not drawn)	0.97
COCc1nnc(NC(=O)c2ccc(S(=O)(=O)N(C)Cc3ccccc3)cc2)o1	0.885
Cc1ccc(NC(=O)C2CCN(Cc3cnn(-c4ccccc4)c3-n3cccc3)CC2)c(C)c1	0.995
Cc1ccc(C(NC(=O)C(C)C)c2cc(Cl)c3cccnc3c2O)cc1 (stereo not drawn)	0.627
Cc1ccc(Nc2nc(-c3ccc(I)cc3)cs2)cc1C	0.783
CCN(CC)CC(O)Cn1c(C)c(C)c2ccccc21 (stereo not drawn)	0.969
COc1ccc(CCNC(=O)c2nc3ccccc3[nH]2)cc1	0.976
Cc1cc(F)ccc1NC(=O)CN1C(=O)CCSc2ccccc21	0.983
COC(=O)c1c(-c2ccc(F)cc2)csc1NC(=O)C1CC=CCC1C(=O)O (stereo not drawn)	0.92
CCCC(=O)N1c2ccccc2NC2=C(C(=O)CCC2)C1c1ccc(OC)cc1 (stereo not drawn)	1.09
COc1ccccc1OCc1nc(C#N)c(N(C)C)o1	0.952
COc1ccc(S(=O)(=O)NCCc2c(C)[nH]c3ccc(C)cc23)cc1	0.454*
COc1ccc(NCC(O)Cn2c3ccccc3c3ccccc32)cc1 (stereo not drawn)	0.452*
CCCCN(C)S(=O)(=O)c1ccc(C(=O)Nc2nnc(-c3ccc(Cl)s3)o2)cc1	0.982
COc1ccc(-c2csc(NC(=O)c3cccc(Oc4ccccc4)c3)n2)c(OC)c1	0.915
NC(=O)c1nnn(-c2nonc2N)c1CSc1nc2ccccc2o1	0.734
COc1cccc(Nc2nc(-c3ccc(C)cc3)nc3ccccc23)c1	1.38
CCn1c(C(=O)N2CCCC(C(=O)N3CCN(c4cccc(C)c4)C(C)C3)C2)cc2sccc21 (stereo not drawn)	0.599
Nc1n[nH]c(CC(=O)NC2(C(=O)Nc3ccccc3)CCCCC2)n1	0.594
Cc1ccc(NC(=O)Cn2ncc3c2-c2ccccc2OC3)c(Cl)c1	0.988
COc1cccc(CNc2ccc3c(c2)nc(C)n3Cc2ccccc2)c1OC	0.307*
Clc1ccc(-c2csc(Nc3ccc(Br)cc3)n2)cc1	0.696
O=C(NCCCn1ccnc1)c1cnn2c(C(F)F)cc(-c3ccccc3)nc12	1.04
Oc1c(C(Nc2ccccc2)c2ccccc2)ccc2cccnc12 (stereo not drawn)	0.237*
